Rows were chosen to be rich in hits. Some 21% of all compounds tested hit in one or more screens of this group.
MRP reversal = compounds reversing MRP-mediated drug resistance | AID 602 | 85,000 tested, 0.04% active | differential viability (reversal), % at 10 µM | H69AR cells + 2 uM doxorubicin, CellTiter-Glo, 72 h;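 active = viability drop by adding the cancer drug above about 55%, with treated viability meeting a 40% cutoff, limit read from the data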;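 also: viability without doxorubicin minus viability with 2 µM doxorubicin for each compound; larger differential means the compound sensitizes cells more to doxorubicin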
CYP2C9 activ = activators of human CYP2C9. P11712. recombinant CYP2C9, luciferin-H conversion, luminescence; stronger effect = higher value; factor 1 = untreated enzyme, 0 = blocked. activation factor at 5 µM. 96,000 tested, 1.4% active. AID 1024;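 active = activation factor of 2 or more for CYP2C9 at a 5 µM dose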;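 also: 0 = sulfaphenazole-blocked wells and 1 = vehicle-only wells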
CYP2C9 inhib = human CYP2C9 inhibition | 96,000 tested, 20% active | P11712 | inhibition, % at 5 µM | CYP2C9 Supersomes, luciferin-H conversion, luminescence;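 active = blocking of liver enzyme CYP2C9 beyond about 50% at 5 µM, limit read from the data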
CYP2C19 activ = increases human CYP2C19 enzyme activity; recombinant CYP2C19, luciferin-H EGE luminescence; stronger effect = higher value; 0 = fully inhibited enzyme, 1 = untreated enzyme; activation factor at 5 µM; 96,000 tested, under 10 active; AID 1025;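 active = activation factor of at least 2 at 5 µM in the primary screen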;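 also: 0 = wells with 2.5 mM tranylcypromine and 1 = vehicle-only wells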
Target sequence (P33261 whole entry, looked up): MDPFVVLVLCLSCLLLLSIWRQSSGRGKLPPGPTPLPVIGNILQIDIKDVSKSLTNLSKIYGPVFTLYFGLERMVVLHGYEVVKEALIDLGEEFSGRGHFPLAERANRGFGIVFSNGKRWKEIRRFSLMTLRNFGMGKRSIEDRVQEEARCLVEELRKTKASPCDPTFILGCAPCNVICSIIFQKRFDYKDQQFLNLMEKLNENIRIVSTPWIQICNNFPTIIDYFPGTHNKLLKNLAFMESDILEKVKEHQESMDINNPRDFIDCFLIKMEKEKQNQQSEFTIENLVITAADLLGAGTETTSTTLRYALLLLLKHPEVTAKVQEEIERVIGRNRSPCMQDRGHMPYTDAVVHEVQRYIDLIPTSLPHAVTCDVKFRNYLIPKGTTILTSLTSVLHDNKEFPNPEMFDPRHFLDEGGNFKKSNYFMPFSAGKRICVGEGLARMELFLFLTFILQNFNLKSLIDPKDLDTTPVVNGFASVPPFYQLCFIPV
CYP2C19 inhib = human CYP2C19 inhibition | P33261 | CYP2C19 Supersomes, luciferin-H EGE luminescence, 30 min | inhibition, % at 5 µM | 96,000 tested, 21% active | AID 778;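 active = CYP2C19 inhibition above a set limit at 5 µM in the primary screen, cut at about 50% in these data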;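 also: plate controls were negative control wells for no effect and 2.5 mM tranylcypromine positive control for full effect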
MRP-1 activ = activates MRP-1; 140,000 tested, 0.61% active; viability increase, % at 10 µM; H69AR cells + doxorubicin, viability rescue, CellTiter-Glo; AID 799;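 active = viability gain under doxorubicin at or above a set limit, the compound median plus 3 SD, cut at about 4.7% in these data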;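 also: MRP-1 overexpressing cells given doxorubicin 25 µM after compound pretreatment; 18-22 h compound pretreatment then 72 h with doxorubicin before readout; 0% = doxorubicin-only wells and 100% = vehicle-treated cells without doxorubicin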
Starred values were filed as active, the others as inactive; . = no result shown.

SMILES	MRP reversal	CYP2C9 activ	CYP2C9 inhib	CYP2C19 activ	CYP2C19 inhib	MRP-1 activ
CCN=C(Nc1ccc(Cl)cc1)c1cccnc1	.	1	-4.9	1	-4.3	-0.1
CCc1nc2ccccc2n1Cc1ccc(OC)c(OC)c1	13.2	.	.	.	.	0.0
CN(C(=O)CSc1nnc(-c2ccccc2)c(-c2ccccc2)n1)C1CCS(=O)(=O)C1 (stereo not given)	.	.	.	.	.	-3.7
CCC(C)(C)n1nnnc1CN1CCc2ccccc21	14.5	0.9	12.9	0.4	60.8*	-2.4
O=C1CCCc2ccccc2N1Cc1cccc(Cl)c1	.	0.3	72.5*	0.2	83.6*	-0.7
COc1ccc2c(C)c(C(=O)NCC(C)O)oc2c1OC (stereo not given)	.	1	4.5	0.9	5.3	-0.5
O=S(=O)(c1ccc(Cl)cc1)N1CCSC1c1ccco1 (stereo not given)	4.8	0.5	50.9*	0	98.0*	-1.8
COC(=O)c1cn(CCOc2ccc(C)cc2)c2ccccc12	2.1	0.3	70.4*	0.3	68.7*	1.3
CC(C)c1ccc2oc(=O)cc(CN3CCN(c4ccc(F)cc4)CC3)c2c1	-4.6	0.7	26.0	0.7	30.9	0.6
CCOc1ccc(C(C)=O)cc1CN1C(=O)NC2(CCCCC2C)C1=O (stereo not given)	-8.0	0.8	15.4	0.7	33.7	-3.0
O=C(NCCCO)c1ccc2[nH]c3ccccc3c2c1	9.6	0.7	31.7	0.4	64.2*	3.5
CCc1n[nH]c(=S)n1/N=C/c1cc(Br)c(OC)cc1OC	.	.	.	.	.	-4.6
CC(C)C(=O)Nc1ccc2c(c1)C(=O)N(CCC(=O)O)C2=O	2.4	1	-3.7	1	-4.8	-2.4
Cc1cc(NC(=O)CN2C(=O)NC3(CCC(C)CC3)C2=O)no1 (stereo not given)	.	.	.	.	.	-1.6
CC(=O)Nc1cccc(NC(=O)c2oc3ccccc3c2C)c1	-9.5	1.6	-58.2	0.5	52.6*	-4.0
CCN=C1SC(C(=O)Nc2cccc(OCC)c2)CC(=O)N1CC (stereo not given)	0.1	1	4.2	0.1	87.4*	-2.9
Cc1ccc(NC(=O)C(C)c2ccc([N+](=O)[O-])cc2)cc1Cl (stereo not given)	.	.	.	.	.	-1.7
CCCn1cnc2c(c1=O)c1nc3ccccc3nc1n2CCc1ccccc1	-16.4	0.6	39.1	0.1	90.2*	-1.2
COC(=O)C1=C(C(=O)OC)SC(=C2C(=S)C(C)(C)N(C(=O)C(C)C)c3ccccc32)S1	-1.9	0.1	94.7*	0.6	40.4	-2.9
CCC(C)(C)n1c(=O)[nH]c2c(c1=O)CCC2	-5.2	1	0.8	0.9	14.8	0.7
Cc1ccc(-c2noc(-c3ccccc3C(=O)N3CCN(C)CC3)n2)cc1	1.7	0.8	22.0	1	-0.7	-0.9
CC(C)C(CO)NC(=O)CC(=O)NC(CO)C(C)C (stereo not given)	.	0.9	6.7	1	-0.2	1.2
COc1cccc(-c2nnc(NC(=O)Cc3cccs3)s2)c1	-6.9	1.2	-16.1	1.1	-8.6	-1.8
COC(=O)c1c(NC(=O)CSc2nc3nc(C)cc(C)n3n2)sc(C)c1C	.	.	.	.	.	-2.3
CS(=O)(=O)N(CC(=O)NCc1ccccn1)Cc1ccc(Cl)cc1	1.9	.	.	.	.	-2.6
SMILES	MRP reversal	CYP2C9 activ	CYP2C9 inhib	CYP2C19 activ	CYP2C19 inhib	MRP-1 activ
CCn1c(Sc2ccc(N)cc2Cl)nc2ccccc21	-24.0	2.3*	-126.9	0.1	87.0*	-1.6
CC(Sc1ccc(Cl)cc1)C(=O)NCc1cccnc1 (stereo not given)	11.9	0.7	33.1	0.5	50.7*	0.3
COc1ccccc1N1CCN(C(=O)C(NS(=O)(=O)c2cccs2)c2ccccc2)CC1 (stereo not given)	-4.8	0.6	44.2	0.4	62.1*	-0.7
O=C1CCCc2ccccc2N1Cc1ccc(Cl)cc1Cl	.	0.1	87.1*	0.1	94.3*	-2.1
CCOCCCNCc1ccc(OC)c(OC)c1	1.4	0.4	60.8*	0.9	8.5	-2.4
Cc1cc(NC(=O)c2ccc(C)s2)n(-c2nc3ccccc3[nH]2)n1	.	.	.	.	.	-1.4
Cc1cc(NC(=O)CCC(=O)N(Cc2ccco2)C(C(=O)NC2CCCCC2)c2ccccc2)no1 (stereo not given)	10.4	.	.	.	.	-0.1
CCOC(=O)c1sc2ncn(C(CC)C(=O)OC)c(=O)c2c1C (stereo not given)	-0.5	0	96.0*	0.3	70.2*	2.3
O=C(COc1ccc(Br)cc1)N1CCN(c2ccc([N+](=O)[O-])c(N3CCCCC3)c2)CC1	.	.	.	.	.	2.5
Cc1ccc(C)c(C(=O)CSc2nnnn2-c2cccnc2)c1	2.1	0.8	24.2	0.6	35.9	-1.3
COC(=O)C(C)N(C(=O)c1ccc(C(=O)c2ccccc2)cc1)c1c(C)cccc1C (stereo not given)	-3.0	0	98.0*	0.1	94.2*	0.4
Cc1cc(C)cc(-n2c(SCC(=O)NCc3ccc4c(c3)OCO4)nc3ccccc3c2=O)c1	.	.	.	.	.	0.6
CCOC(=O)N1CCC(NC(=O)c2ccc(CS(=O)(=O)c3ccccc3C)o2)CC1	1.3	0.2	77.3*	1.1	-9.3	-1.0
N#C/C(=C\c1cn[nH]c1-c1ccccc1)C(=O)NC1CCCCCC1	.	2*	-97.7	1	-3.0	4.5
CCC(c1nnnn1Cc1ccc(F)cc1)N(CCCO)Cc1cc2cc3c(cc2[nH]c1=O)OCO3 (stereo not given)	-1.3	0.9	12.4	0.4	55.0*	-3.3
COc1cc(CCN2C(=O)c3cccc4cccc(c34)C2=O)c(S(=O)(=O)NCCCO)cc1OC	.	0.6	38.5	0.3	66.4*	-2.0
Cc1cc(C)cc(NC(=O)CSc2cc(C(=O)c3nccn3C)c3ccccc3n2)c1	.	.	.	.	.	-4.0
O=C(NCCSCc1ccccc1)c1ccc(F)cc1	.	.	.	.	.	-1.7
CCOC(=O)CC(/C(C)=N\O)c1ccccc1 (stereo not given)	3.0	1	-4.2	0.5	50.9*	0.1
COc1ccc(-c2noc(-c3ccccc3Cl)n2)cc1OC	1.5	1	-3.3	0.9	14.7	1.1
CC(C)(CC(=O)N1CCN(c2ccc(Cl)cc2)CC1)CC1=NS(=O)(=O)c2ccccc2N1	.	0.2	78.6*	0.4	63.7*	-5.2
CCOC(=O)Nc1ccc2c(c1)N(C(=O)C(C)N1CCCC1)c1ccccc1CC2 (stereo not given)	-12.0	0.8	15.0	1	0.3	-4.4
CCCCn1c(=NC(=O)c2ccc3c(c2)OCO3)c(C#N)cc2c(=O)n3cccc(C)c3nc21	27.8	0.4	57.3*	0.6	35.7	-2.3
c1cncc(-c2nnc3sc(C4CCCCC4)nn23)c1	21.8	0.7	34.0	0.1	94.2*	-1.5
CC(=O)N1CCCc2cc(S(=O)(=O)Nc3ccc4c(c3)OCO4)ccc21	.	0.1	86.8*	0	98.6*	-4.4
CCc1ccc(Cn2nnc(C(=O)Nc3ccc(OC)cc3OC)c2N)cc1	-0.6	3.4*	-237.8	1.1	-7.5	-3.9
CCOc1cc(C#N)c(NC(=O)c2cccnc2)cc1OCC	.	1	-3.4	1.1	-9.7	-4.2
CCN(CC)S(=O)(=O)c1ccc(N2CCN(S(=O)(=O)c3ccc4c(c3)OCCO4)CC2)nc1	24.1	0.6	43.7	0.7	28.7	-2.1
